Results published in PubChem BioAssay AID2314 (National Center for Advancing Translational Sciences (NCATS), 2010).
The campaign covered roughly 300,000 compounds. About 37,000 (12%) were called active. Cut-off read from the data, not from the text of the source: active = max response mostly above about 13% (no sharp cut-off); inactive = mostly below about 14%. What follows is part of a selection rich in actives, with near analogues and random picks from the rest.

Test: Cycloheximide Counterscreen for Small Molecule Inhibitors of Shiga Toxin; note: read at 38.3 µM for the half of the compounds with a filed dose; 0% is about no effect
Conditions: cell reporter, cycloheximide protein synthesis inhibition counterscreen; stronger effect = higher value

Row | Compound | max response
1 | O=C(CCc1ccc(S(=O)(=O)NC2CCCCC2)cc1)NCc1ccccc1 | -1.16% (inactive)
2 | Cc1[nH]n(-c2ccc([N+](=O)[O-])cc2)c(=O)c1C=NCCN1CCN(C(=O)c2ccccc2F)CC1 | -3.41% (inactive)
3 | COc1ccc(OCC(=O)NNC(=O)c2ccc(-c3ccccc3)cc2)cc1 | -2.64% (inactive)
4 | O=C(NC1CCCCC1)c1cc(C2CC2)on1 | 40.8% (active)
5 | CC(=O)N1c2ccc(S(=O)(=O)N3CCCC(C(=O)Nc4cccc(F)c4)C3)cc2CC1C (stereo not given) | -3.59% (inactive)
6 | Cc1ccc(NC(=O)Nc2cccnc2)cc1 | 24.6% (active)
7 | Cc1nn(-c2ccccc2)c(NC(=O)c2cccs2)c(-c2ccc(Cl)cc2)c1=O | -4.56% (inactive)
8 | CCCn1c(C)cc(/C=C(\C#N)C(=O)OCC(=O)Nc2cc(OC)c(OC)c(OC)c2)c1C | 31.9% (active)
9 | O=C(NCc1cccs1)c1cc(-c2ccccn2)nc2ccc(Br)cc12 | -5.76% (inactive)
10 | COCc1cc(=O)[nH]c(-c2ccc(C(F)(F)F)cc2)n1 | -0.991% (inactive)
11 | Cc1ccc(S(=O)(=O)N2CCC3(CC2)OCCO3)c(C)c1 | -3.35% (inactive)
12 | COc1ccccc1CCNC(=O)C1CCN(C(=O)/C=C/c2ccccc2)CC1 | 14.7% (active)
13 | O=C(NNC(=S)NC(=O)c1cn(-c2ccccc2)nc1-c1ccccc1)c1ccncc1 | 2.78% (inactive)
14 | Nc1nnnn1CC(=O)N/N=C/c1ccc(-c2cccc(Cl)c2)o1 | 12.6% (inactive)
15 | Cc1ccc(C(=O)N/C(=C\c2ccc(F)cc2)C(=O)NCCN2CCOCC2)cc1 | -2.99% (inactive)
16 | Cn1c(=O)[nH]c(=O)c2c1nc(N1CCN(CCO)CC1)n2CCSc1nc2ccccc2s1 | -5.89% (inactive)
17 | O=C(NCCCNc1ccc([N+](=O)[O-])cc1Cl)c1ccccc1F | 11.2% (inactive)
18 | O=C(COc1ccc2oc3c(c2c1)CCCC3)Nc1ccccn1 | 28.6% (active)
19 | Cc1noc(C)c1COC(=O)c1cc2ccccc2cc1O | -1.04% (inactive)
20 | N/C(=N\OC(=O)CCc1ccccc1)c1cccnc1 | 27.3% (active)
21 | COC(=O)c1ccc(NC(=O)C23CC4CC(C2)CC(n2cnc(Cl)n2)(C4)C3)cc1 | 3.9% (inactive)
22 | CC(C)(C)OC(=O)N1CCC(C(=O)NNC(=O)c2ccc(Cl)cc2Cl)CC1 | 1.42% (inactive)
23 | CCN(CC)CCn1cnc2c1c(=O)[nH]c(=O)n2Cc1ccccc1 | -9.18% (inactive)
24 | Cc1ccc(C(=O)NC(=S)NCc2cccnc2)cc1 | 18.8% (inactive)

Row | Compound | max response
25 | Cc1ccc(O)c(NC(=O)c2cc(-c3ccco3)on2)c1 | 17.2% (active)
26 | O=C(O)CCCn1cc(NC(=O)COc2cccc(Cl)c2)cn1 | -1.65% (inactive)
27 | CCN1C(=O)C(CC(=O)Nc2cc(C)ccc2C)SC1=Nc1ccc(S(N)(=O)=O)cc1 (stereo not given) | -7.73% (inactive)
28 | COC(=O)c1cn(C(=O)c2ccc(Cl)cc2)c2ccccc12 | 10.5% (inactive)
29 | C=CCNC(=S)N1CCN(CCN=Cc2c(C)[nH]n(-c3ccc([N+](=O)[O-])cc3)c2=O)CC1 | -1.17% (inactive)
30 | COC(=O)c1ccccc1NC(=O)C1CCN(C(=O)N2CCOc3ccccc32)CC1 | 0.401% (inactive)
31 | C[C@@H](NC(=O)[C@@H]1Cc2ccccc2CN1)C(=O)NC1CCCC1 | -1.91% (inactive)
32 | CCCCn1c(-c2cccc(C)c2)nc2cc3[nH]c(=O)c(C(C)C)nc3cc21 | 8.65% (inactive)
33 | COc1cc(-c2nn3c(-c4cccc(C)c4)nnc3s2)cc(OC)c1OC | -2.72% (inactive)
34 | CC(C(=O)NC1CCCCC1)N1C(=O)c2cccc3cccc1c23 (stereo not given) | 11.1% (inactive)
35 | Cc1ccc(OCc2n[nH]c(=S)n2-c2ccccc2)cc1 | -8.01% (inactive)
36 | Cc1ccccc1CSc1nnc(-c2ccccc2)c(=O)[nH]1 | 18.4% (inactive)
37 | Nc1nonc1-n1nnc(C(=O)N/N=C/C2CCCCC2)c1-c1ccccc1 | -3.53% (inactive)
38 | Cc1ccc(S(=O)(=O)C2(S(=O)(=O)c3ccc(C)cc3)CCCC2)cc1 | -2.93% (inactive)
39 | Oc1ccc(Br)cc1C=Nc1ccc2[nH]ncc2c1 | -2.62% (inactive)
40 | Cc1ccccc1OCCOc1ccc([N+](=O)[O-])cc1/C=N/n1cnnc1 | -2.75% (inactive)
41 | CC(C)[C@H](NC(=O)N1CC(=O)Nc2ccccc21)C(=O)N[C@@H](Cc1c[nH]c2ccccc12)C(=O)O | -2.21% (inactive)
42 | Cc1ccccc1C1CC(c2cccs2)=NN1S(C)(=O)=O (stereo not given) | -1.48% (inactive)
43 | Cc1ccccc1-n1cc(CNC(=O)CC2C(=O)NCCN2C/C=C/c2ccccc2)cn1 (stereo not given) | 0.457% (inactive)
44 | CCOC(=O)c1sc(=NC(=O)c2ccc(Br)cc2)n(C)c1C | 7.25% (inactive)
45 | CN1CCN(S(=O)(=O)c2cccc(C(=O)Nc3cccc(S(N)(=O)=O)c3)c2)CC1 | 5.45% (inactive)
46 | O=C(CSc1nc2ccccc2o1)N1CCN(c2ccc(Cl)cc2)CC1 | 3.68% (inactive)
47 | COc1ccc(C2CC(c3cccs3)=NN2C(=O)COC(=O)c2cc3ccccc3cc2O)cc1OC (stereo not given) | -1.77% (inactive)
48 | COc1ccc2c(c1)C(SCC(=O)NCc1ccccc1)CC(C)(C)O2 (stereo not given) | -3.58% (inactive)

Row | Compound | max response
49 | Cc1ccc(-c2nc(C#N)c(NCCCn3ccnc3)o2)cc1 | 16.7% (active)
50 | CCOc1ccc(NC(=O)COc2ccc(C(=O)NC3CCCc4ccccc43)cc2OC)cc1 (stereo not given) | -1.56% (inactive)
51 | O=C(Nc1cccc(-c2cscn2)c1)C1CCN(Cc2ccsc2)CC1 | -0.646% (inactive)
52 | CCOC(=O)c1ccc(-n2c(CCC(=O)O)ccc2-c2ccccc2)cc1 | -3.35% (inactive)
53 | c1csc(-c2cn3c(n2)SCC3)c1 | 22.4% (active)
54 | COc1ccc(C(=O)O/N=C(\N)c2ccccn2)cc1[N+](=O)[O-] | 59.4% (active)
55 | O=C(c1cnn2ccccc12)N1CCc2ccccc21 | 66.5% (active)
56 | Cc1ccc(S(=O)(=O)N(C)C)cc1NC(=O)/C=C/c1cccs1 | -3.65% (inactive)
57 | CN(C)CCCN(C(=O)c1ccc(S(=O)(=O)N2CCCCCC2)cc1)c1nc2ccc(Br)cc2s1 | 11.5% (active)
58 | Cn1c(-c2ccc(F)cc2)cnc1SCC(=O)NNC(=O)Cc1ccccc1 | -0.376% (inactive)
59 | COc1cc(OC)c(C(=O)NC2CCCCCC2)cc1OC | -2.09% (inactive)
60 | COc1ccccc1C(=O)Nc1ccc(OCc2nnc3c4ccccc4c(C)nn23)cc1 | 1.98% (inactive)
61 | CC1(C(=O)NCCc2c[nH]c3ccccc23)C=CC2(CCCCC2)N1C(=O)c1ccccc1 (stereo not given) | 17.5% (inactive)
62 | COc1cc(OC)c(C(=O)Nc2ccc(N(C)C)cc2)cc1OC | 40.8% (active)
63 | CC[C@@H](C)[C@H](NC(=O)CCc1c(C)c2cc3c4c(oc3c(C)c2oc1=O)CCCC4)C(=O)O | 9.7% (inactive)
64 | O=C(Nc1nc(-c2ccc(-c3ccccc3)cc2)cs1)c1cnccn1 | 35.3% (active)
65 | CC(CCc1ccc(O)cc1)NCc1ccc(Cl)cc1Cl (stereo not given) | 0.267% (inactive)
66 | COC(=O)c1nc(NC(=O)c2ccccc2)n[nH]1 | -3.23% (inactive)
67 | CCOC(=O)C1=C(C)NC(=S)NC1c1cccs1 (stereo not given) | -2.57% (inactive)
68 | CC(=O)Oc1cccc(C(=O)Nc2ccccc2NC(=O)c2cccc(OC(C)=O)c2)c1 | 4.65% (inactive)
69 | COCCN1C(=O)N(c2ccc(Cl)cc2)C(=O)C1CC(=O)Nc1cc(OC)cc(OC)c1 (stereo not given) | -0.589% (inactive)
70 | O=C(NCCCc1ccccc1)C1CCC(=O)N(CCc2ccc(Cl)cc2)C1 (stereo not given) | 12% (active)
71 | Cc1ccc(S(=O)(=O)c2c(COC(=O)c3cccc(Cl)c3)c(-c3ccccc3)nn2C)cc1 | -6.17% (inactive)
72 | CC(=O)NC(CC(=O)O)c1ccc(F)cc1 (stereo not given) | -1.3% (inactive)

Row | Compound | max response
73 | CN1C(CC(=O)Nc2ccc(Br)cc2)c2ccccc2CC1(C)C (stereo not given) | 7.55% (inactive)
74 | CC(C)(CCl)C(=O)Nc1ccc(Sc2ccc(F)cc2)cc1 | 31% (active)
75 | COC(=O)c1ccc(NC(=O)C(C)N2C(=O)c3ccccc3C2=O)cc1 (stereo not given) | -1.97% (inactive)
76 | O=C(CN1CCOCC1)N1CCCc2c1c(=O)oc1ccc(OCc3ccccc3)cc21 | -7.12% (inactive)
77 | COc1cccc(N(C(=O)c2ccn[nH]2)C2(C(=O)Nc3c(C)cccc3C)CCCCC2)c1 | -5.43% (inactive)
78 | COC(=O)c1ccc(CNC(=O)C2CCC(=O)N(Cc3cccc(F)c3)C2)cc1 (stereo not given) | 0.912% (inactive)
79 | Cc1cccc(OCC(=O)NCCCNC(=O)c2ccccn2)c1 | -3.32% (inactive)
80 | N#CC1=C(N)Oc2c(c(=O)oc3ccccc23)C1c1ccccc1OC(=O)c1cccs1 (stereo not given) | 1.47% (inactive)
81 | O=C(OCc1nc2ccccc2[nH]1)C1CCCCC1 | 16.3% (active)
82 | COc1ccc(N2CCN(S(=O)(=O)CCNC(=O)C34CC5CC(CC(C5)C3)C4)CC2)cc1 | -6.7% (inactive)
83 | O=C(Cc1ccc(S(=O)(=O)N2CCOCC2)s1)NCCC(c1ccccc1)c1ccccc1 | -2.5% (inactive)
84 | c1ccc2c(C[n+]3csc4ccccc43)cccc2c1 | 9.31% (inactive)
85 | O=C(CCc1ccccc1)NCc1cccnc1 | 1.47% (inactive)
86 | CC1=C(C(=O)Nc2ccccc2)C(c2cccs2)C(C#N)=C(SCC#N)N1 (stereo not given) | -2.44% (inactive)
87 | Cc1nc(C)c(-c2csc(NCCc3ccccc3)n2)s1 | 13.4% (active)
88 | O=[N+]([O-])c1ccccc1NCc1ccccc1Cl | 0.768% (inactive)
89 | COc1ccc(-c2cc(=O)oc3cc(OC(C)C(=O)Nc4ccc(CN5CCOCC5)cc4)ccc23)cc1 (stereo not given) | -4.69% (inactive)
90 | CC(C)CNC(=O)C(=O)Nc1ccc(N(C)C)cc1 | 38.6% (active)
91 | COc1cccc(NC(C)=[N+](C)CCNS(=O)(=O)c2ccc(Cl)cc2)c1 | 43.4% (active)
92 | C=CCn1c(C)cc(C2=NNC(=NCC)SC2)c1C | -12% (inactive)
93 | CCN(CC)c1ccc(C(=O)N/N=C(\C)c2cccc(OC)c2)cc1 | -2.4% (inactive)
94 | Cc1nc(-c2ccc(F)cc2)c(CC(=O)N2CCN(S(=O)(=O)c3ccc(F)cc3)CC2)s1 | -1.12% (inactive)
95 | CCOC(=O)C1(Cc2cccc(OC)c2)CCN(C(C)CC(C)(C)O)CC1 (stereo not given) | -3.86% (inactive)
